PubChem BioAssay AID1159580 (chemical genetic matrix, 2015)
Where “and” joins values, the source holds several entries; their conditions need not be identical. Identical values can stand only once. The campaign covered roughly 5,500 compounds. About 2,000 (36%) were called active. Inconclusive results (about 18%) are left out. No stated cut-off is given here; in the data, active means normalized growth mostly below about 0.91 (no sharp cut-off); inconclusive means no clear call, values can overlap the other calls; inactive means mostly above about 0.92. Some of the results follow.

Test: chemical genetic growth profiling, strain panel (AID 1159580);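 further: tested at 20 µM; growth read once vehicle control cultures reached saturation at 30 °C; 1 = growth at the plate median or of vehicle wells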
Conditions: growth OD

Measured: normalized growth

C/C1=C\CCC(=O)C2CC(C)(C)C2CC1 (stereo unspecified)
inactive: S. cerevisiae deletion strains, locus YBR021W, strain FUR4, stronger effect = lower value 0.997 | S. cerevisiae deletion strains, locus YBR229C, strain ROT2, stronger effect = lower value 1.02 | S. cerevisiae deletion strains, locus YCL029C, strain bik1, stronger effect = lower value 1.03 | S. cerevisiae deletion strains, locus YDL035C, strain GPR1, stronger effect = lower value 0.999 | S. cerevisiae deletion strains, locus YDL074C, strain BRE1, stronger effect = lower value 1.02 | S. cerevisiae deletion strains, locus YDL101C, strain DUN1, stronger effect = lower value 1.03 | S. cerevisiae deletion strains, locus YDL134C, strain PPH21, stronger effect = lower value 1.04 | S. cerevisiae deletion strains, locus YDL185W, strain tfp1, stronger effect = lower value 1.03 | S. cerevisiae deletion strains, locus YDL192W, strain arf1, stronger effect = lower value 1.01 | S. cerevisiae deletion strains, locus YDR101C, strain arx1, stronger effect = lower value 1 | S. cerevisiae deletion strains, locus YDR162C, strain NBP2, stronger effect = lower value 1.03 | S. cerevisiae deletion strains, locus YDR318W, strain mcm21, stronger effect = lower value 1.03 | S. cerevisiae deletion strains, locus YDR388W, stronger effect = lower value 1.03 | S. cerevisiae deletion strains, locus YDR502C, strain sam2, stronger effect = lower value 1.03 | S. cerevisiae deletion strains, locus YEL061C, strain CIN8, stronger effect = lower value 1.02 | S. cerevisiae deletion strains, locus YER110C, stronger effect = lower value 1.04 | S. cerevisiae deletion strains, locus YER155C, strain BEM2, stronger effect = lower value 1.01 | S. cerevisiae deletion strains, locus YER167W, strain BCK2, stronger effect = lower value 1.01 | S. cerevisiae deletion strains, locus YGL078C, strain dbp3, stronger effect = lower value 1.02 | S. cerevisiae deletion strains, locus YGL086W, strain mad1, stronger effect = lower value 1.02 | S. cerevisiae deletion strains, locus YGL248W, strain PDE1, stronger effect = lower value 1.03 | S. cerevisiae deletion strains, locus YGR135W, strain pre9, stronger effect = lower value 1.07 | S. cerevisiae deletion strains, locus YGR252W, strain gcn5, stronger effect = lower value 1 | S. cerevisiae deletion strains, locus YHR030C, strain SLT2, stronger effect = lower value 1.02 and 1.01 | S. cerevisiae deletion strains, locus YHR079C, strain IRE1 (second series), stronger effect = lower value 1.02 | S. cerevisiae deletion strains, locus YHR079C, strain IRE1, stronger effect = lower value 1.01 | S. cerevisiae deletion strains, locus YHR094C, strain hxt1, stronger effect = lower value 1.02 | S. cerevisiae deletion strains, locus YHR129C, strain ARP1, stronger effect = lower value 1.01 | S. cerevisiae deletion strains, locus YHR200W, strain rpn10, stronger effect = lower value 1.03 | S. cerevisiae deletion strains, locus YIL066C, strain RNR3, stronger effect = lower value 1.02 | S. cerevisiae deletion strains, locus YIL073C, strain SPO22, stronger effect = lower value 1.08 | S. cerevisiae deletion strains, locus YIL125W, strain kgd1, stronger effect = lower value 1.02 | S. cerevisiae deletion strains, locus YIR030C, strain dcg1, stronger effect = lower value 1.02 | S. cerevisiae deletion strains, locus YJL095W, strain BCK1, stronger effect = lower value 1.07 and 1.02 | S. cerevisiae deletion strains, locus YJL134W, strain LCB3, stronger effect = lower value 1.02 | S. cerevisiae deletion strains, locus YJL168C, strain set2, stronger effect = lower value 1.02 | S. cerevisiae deletion strains, locus YJL187C, strain SWE1 (second series), stronger effect = lower value 1.04 | S. cerevisiae deletion strains, locus YJR043C, strain POL32, stronger effect = lower value 1.01 | S. cerevisiae deletion strains, locus YJR066W, strain TOR1, stronger effect = lower value 0.954 | S. cerevisiae deletion strains, locus YKL009W, strain mrt4, stronger effect = lower value 0.982 | S. cerevisiae deletion strains, locus YKL068W, stronger effect = lower value 1.02 | S. cerevisiae deletion strains, locus YKL085W, strain MDH1 (second series), stronger effect = lower value 1.01 | S. cerevisiae deletion strains, locus YKL085W, strain MDH1, stronger effect = lower value 1.01 | S. cerevisiae deletion strains, locus YKL190W, strain CNB1, stronger effect = lower value 1.01 | S. cerevisiae deletion strains, locus YKR001C, strain vps1, stronger effect = lower value 1.04 | S. cerevisiae deletion strains, locus YLR039C, strain RIC1, stronger effect = lower value 1.09 | S. cerevisiae deletion strains, locus YLR058C, strain SHM2, stronger effect = lower value 1.02 | S. cerevisiae deletion strains, locus YLR102C, strain apc9, stronger effect = lower value 1.02 | S. cerevisiae deletion strains, locus YLR113W, strain HOG1, stronger effect = lower value 1.03 | S. cerevisiae deletion strains, locus YLR262C, strain YPT6, stronger effect = lower value 1.1 | S. cerevisiae deletion strains, locus YLR268W, strain sec22, stronger effect = lower value 1.01 | S. cerevisiae deletion strains, locus YLR342W, strain FKS1 (second series), stronger effect = lower value 1.03 | S. cerevisiae deletion strains, locus YLR371W, strain rom2, stronger effect = lower value 1.04 | S. cerevisiae deletion strains, locus YLR418C, strain cdc73, stronger effect = lower value 1.04 | S. cerevisiae deletion strains, locus YML016C, strain PPZ1, stronger effect = lower value 1.03 | S. cerevisiae deletion strains, locus YML032C, strain rad52, stronger effect = lower value 1.02 | S. cerevisiae deletion strains, locus YML124C, strain tub3, stronger effect = lower value 1.02 | S. cerevisiae deletion strains, locus YMR078C, strain ctf18, stronger effect = lower value 1.02 | S. cerevisiae deletion strains, locus YMR223W, strain ubp8, stronger effect = lower value 1.01 | S. cerevisiae deletion strains, locus YMR307W, strain GAS1, stronger effect = lower value 1.09 | S. cerevisiae deletion strains, locus YNL067W, strain RPL9B, stronger effect = lower value 1.03 | S. cerevisiae deletion strains, locus YNL183C, strain NPR1, stronger effect = lower value 0.954 | S. cerevisiae deletion strains, locus YNL233W, strain BNI4, stronger effect = lower value 1.05 | S. cerevisiae deletion strains, locus YNL250W, strain rad50, stronger effect = lower value 1.07 | S. cerevisiae deletion strains, locus YNL271C, strain bni1, stronger effect = lower value 1.02 | S. cerevisiae deletion strains, locus YNL298W, strain CLA4, stronger effect = lower value 1.01 | S. cerevisiae deletion strains, locus YNL307C, strain MCK1, stronger effect = lower value 1.03 | S. cerevisiae deletion strains, locus YNR052C, strain pop2, stronger effect = lower value 1.04 | S. cerevisiae deletion strains, locus YOL006C, strain TOP1, stronger effect = lower value 1.1 | S. cerevisiae deletion strains, locus YOL012C, strain htz1 1.02 | S. cerevisiae deletion strains, locus YOL147C, strain pex11, stronger effect = lower value 1.01 | S. cerevisiae deletion strains, locus YOR061W, strain CKA2, stronger effect = lower value 1.02 | S. cerevisiae deletion strains, locus YOR069W, strain VPS5, stronger effect = lower value 1.02 | S. cerevisiae deletion strains, locus YOR136W, strain idh2, stronger effect = lower value 1.02 | S. cerevisiae deletion strains, locus YOR144C, strain elg1, stronger effect = lower value 1.02 | S. cerevisiae deletion strains, locus YOR184W, strain ser1, stronger effect = lower value 1 | S. cerevisiae deletion strains, locus YOR231W, strain MKK1, stronger effect = lower value 1 | S. cerevisiae deletion strains, locus YOR316C, strain cot1, stronger effect = lower value 1.03 | S. cerevisiae deletion strains, locus YPL055C, strain LGE1, stronger effect = lower value 1.05 | S. cerevisiae deletion strains, locus YPL256C, strain CLN2, stronger effect = lower value 0.999 | S. cerevisiae deletion strains, locus YPR119W, strain clb2, stronger effect = lower value 1.02 | S. cerevisiae deletion strains, locus YPR141C, strain kar3, stronger effect = lower value 1.03 | S. cerevisiae deletion strains, locus YPR163C, strain tif3, stronger effect = lower value 1.02 | S. cerevisiae deletion strains, locus YPR167C, strain met16, stronger effect = lower value 1.02 | S. cerevisiae deletion strains, strain wtn01, stronger effect = lower value 1.02 | S. cerevisiae strains, strain wild type, stronger effect = lower value 1.03
